Measurements from PubChem BioAssay AID521 (Sanford-Burnham Center for Chemical Genomics, 2006).
Values joined by “and” are separate entries in the source; they are usually repeats but may differ in a detail not shown here. Equal entries are not always repeated. Out of some 110,000 compounds screened, about 730 (0.66%) were called active. Rule as the data show it: active = inhibition above about 50%; inconclusive = no clear call, values can overlap the other calls; inactive = below that. The full list was thinned out, with actives kept by preference. A structure can be active in one record and inactive in another.

Biological target: Tyrosine-protein phosphatase non-receptor type 7 (Homo sapiens) (UniProt P35236)
Experiment: HePTP tyrosine phosphatase activity blockers – biochemical, absorbance, leukemia target, primary screen (AID 521);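 also: plate controls were vehicle for no effect and reference inhibitor for full effect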
Settings: recombinant HePTP phosphatase activity, OD absorbance; at 20 µM; stronger effect = higher value

Sequence of Tyrosine-protein phosphatase non-receptor type 7 (Homo sapiens) (P35236 whole entry, looked up): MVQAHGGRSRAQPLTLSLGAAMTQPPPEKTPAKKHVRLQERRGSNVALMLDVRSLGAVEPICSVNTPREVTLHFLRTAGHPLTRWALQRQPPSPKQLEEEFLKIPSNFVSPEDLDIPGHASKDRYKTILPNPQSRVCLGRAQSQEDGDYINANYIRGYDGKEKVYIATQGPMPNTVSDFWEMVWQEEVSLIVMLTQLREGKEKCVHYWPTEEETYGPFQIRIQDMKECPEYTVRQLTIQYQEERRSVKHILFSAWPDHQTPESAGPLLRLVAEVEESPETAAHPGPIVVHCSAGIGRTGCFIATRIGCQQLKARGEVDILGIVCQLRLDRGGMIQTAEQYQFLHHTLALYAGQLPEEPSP

**Q.** For `COc1ccc(/C=C2/SC(=S)NC2=O)cc1I`, which inhibition is on record?
**A.** 7.7% (inactive)

**Q.** For `CCCCOc1c([N+](=O)[O-])cc([N+](=O)[O-])c2nsnc12`, which inhibition is on record?
**A.** 10.8% (inactive)

**Q.** Which inhibition does the source give for `CN1CCN(CCCCOc2cccc3ccccc23)CC1` here?
**A.** 3.9% (inactive)

**Q.** With `O=C(NC(=S)Nc1ccc(-c2nc3cc(Cl)ccc3o2)cc1)c1ccco1` as the molecule, how does the inhibition read?
**A.** 4.7% (inactive)

**Q.** Which inhibition does the source give for `Cc1ccc(S(=O)(=O)N(CC(O)CN(C)C)c2cccc3ccccc23)cc1` (stereo unspecified) here?
**A.** 104% (active)

**Q.** How did the inhibition turn out when `O=C(Cc1c(O)c2ccccc2[nH]c1=O)NCc1ccc(Cl)cc1` was run?
**A.** -5.2% (inactive)

**Q.** `O=C(Nc1ccc(N2CCOCC2)cc1)c1ccc2c(c1)OCO2` was tested. Which inhibition did it give?
**A.** -5.6% (inactive)

**Q.** How did the inhibition turn out when `Cc1oc2ccccc2c1/C=N/n1cnc2sc3c(c2c1=O)CCCC3` was run?
**A.** -2.6% (inactive)

**Q.** How did the inhibition turn out when `COc1ccc([N+](=O)[O-])cc1-c1ccc(/C=C(\C#N)c2nc3ccc(C)cc3[nH]2)o1` was run?
**A.** 103% (active)

**Q.** With `O=C(c1ccc2c(c1)OCO2)N1CCOCC1` as the molecule, how does the inhibition read?
**A.** 104% (active)

**Q.** How did the inhibition turn out when `COC(=O)c1ccc(C(=O)Nc2cc(Cl)ccc2Cl)cc1NC(=O)c1ccccc1C` was run?
**A.** -11.5% (inactive)

**Q.** Which inhibition does the source give for `COC(=O)c1ccccc1NC(=O)c1cncc(Br)c1` here?
**A.** 5.5% (inactive) and 4.4% (inactive)

**Q.** `COc1ccc(Cl)cc1C(=O)Nc1ccc2c3c(cccc13)CC2` was tested. Which inhibition did it give?
**A.** -1.6% (inactive)

**Q.** `O=c1[nH]c2ccc(Br)cc2c(-c2ccccc2)c1C1=NNC(c2ccc([N+](=O)[O-])cc2)C1` (stereo unspecified) was tested. Which inhibition did it give?
**A.** 7.3% (inactive)

**Q.** Which inhibition does the source give for `O=C(O)CCCCCCCCCCN1C(=O)/C(=C/c2ccc(Br)cc2)SC1=S` here?
**A.** 70.7% (active)

**Q.** `COc1cc(C(C)=O)ccc1OC(=O)CN1C(=O)c2ccccc2C1=O` was tested. Which inhibition did it give?
**A.** -2.9% (inactive)

**Q.** How did the inhibition turn out when `O=C(NC(NC(=S)Nc1ccc(I)cc1)C(Cl)(Cl)Cl)c1cccc([N+](=O)[O-])c1` (stereo unspecified) was run?
**A.** -2.4% (inactive)

**Q.** Which inhibition does the source give for `Nc1nc2nonc2nc1Nc1ccccc1` here?
**A.** 0.4% (inactive)

**Q.** Which inhibition does the source give for `CCOC(=O)COc1ccc(/C=C2/NC(=S)NC2=O)cc1OC` here?
**A.** 4.1% (inactive)

**Q.** Which inhibition does the source give for `COc1ccc(/C=C2\C(=O)NC(=S)N(c3ccc(Br)cc3)C2=O)cc1` here?
**A.** 8.6% (inactive)

**Q.** Which inhibition does the source give for `Cn1cnnc1Sc1nc2c(c(=O)n(C)c(=O)n2C)n1Cc1ccc(F)cc1` here?
**A.** -3.2% (inactive)

**Q.** Which inhibition does the source give for `N#Cc1c(N)nc2cc(N)ccc2c1-c1ccc(O)cc1` here?
**A.** 104% (active)

**Q.** Which inhibition does the source give for `COc1ccc2ccccc2c1/C=N/NC(=O)c1cc(C)[nH]n1` here?
**A.** 0.2% (inactive)

**Q.** For `N#C/C(=C/c1cc(Cl)c(O)c(Cl)c1)C(=O)Nc1cccc(Br)c1`, which inhibition is on record?
**A.** 102% (active)

**Q.** Which inhibition does the source give for `O=C(c1ccc2c(c1)OCO2)N1CCNc2ccccc2C1` here?
**A.** 7.3% (inactive)

**Q.** How did the inhibition turn out when `Cc1ccc(N2NC(=O)/C(=C/c3ccc4c(c3)OCO4)C2=O)cc1Cl` was run?
**A.** 66.6% (active)

**Q.** For `CCOc1ccc(N/C(=N\S(=O)(=O)c2ccc(NC(C)=O)cc2)Nc2nc(C)cc(C)n2)cc1`, which inhibition is on record?
**A.** 104% (active)

**Q.** With `CCOc1ccccc1C(=O)NCc1ccco1` as the molecule, how does the inhibition read?
**A.** 103% (active) and 14.1% (inactive)

**Q.** With `O=C1S/C(=C/c2ccc(-c3ccc(Cl)cc3Cl)o2)C(=O)N1c1ccccc1` as the molecule, how does the inhibition read?
**A.** -6.4% (inactive)

**Q.** With `COc1ccc(CC(=O)Nc2ccc(-c3ccc(NC(=O)Cc4ccc(OC)cc4)c(OC)c3)cc2OC)cc1` as the molecule, how does the inhibition read?
**A.** -17.3% (inactive)

**Q.** `CCN(CC)c1ccc(C=C2C(=O)N(C)C(=O)N(C)C2=O)c(O)c1` was tested. Which inhibition did it give?
**A.** -4.9% (inactive)

**Q.** How did the inhibition turn out when `O=C1NN(c2ccccc2)C(=O)/C1=C/c1cccc(F)c1` was run?
**A.** 7.6% (inactive)

**Q.** Which inhibition does the source give for `COc1cc(/C=C2\SC(=S)NC2=O)cc(Br)c1OCc1c(C)no[n+]1[O-]` here?
**A.** -10.3% (inactive)

**Q.** Which inhibition does the source give for `O=C1CC(N2CCN(c3ccccc3F)CC2)C(=O)N1c1cccc(Cl)c1` (stereo unspecified) here?
**A.** 5.6% (inactive)

**Q.** With `Cc1cccc(NC(=O)/C(C#N)=C/c2ccc(-c3ccccc3[N+](=O)[O-])o2)c1` as the molecule, how does the inhibition read?
**A.** 2.3% (inactive)

**Q.** With `O=C(O)CCCN1C(=O)/C(=C/c2ccccc2)SC1=S` as the molecule, how does the inhibition read?
**A.** 8.8% (inactive)

**Q.** How did the inhibition turn out when `O=C(Nc1nccs1)C(c1ccccc1)c1ccccc1` was run?
**A.** -5.8% (inactive)

**Q.** With `COC(=O)c1cc(NC(=O)c2ccc(-c3cc(Cl)ccc3Cl)o2)cc(C(=O)OC)c1` as the molecule, how does the inhibition read?
**A.** -24.3% (inactive)

**Q.** `CC(C)(C)c1ccc(OCC(=O)Nc2cccc(NC(=O)c3ccccc3)c2)cc1` was tested. Which inhibition did it give?
**A.** -1.7% (inactive)

**Q.** `CCCOC(=O)Nc1sc2c(c1C(=O)OCC)CCC2` was tested. Which inhibition did it give?
**A.** -6.2% (inactive)

**Q.** For `O=c1oc2c3c4c(cc2cc1CCO)CCCN4CCC3`, which inhibition is on record?
**A.** 11.1% (inactive)

**Q.** Which inhibition does the source give for `CCCC(NC(=O)c1ccccc1)C(=O)OCC(=O)Nc1sc2c(c1C(=O)OCC)CCCC2` (stereo unspecified) here?
**A.** 1.3% (inactive)

**Q.** With `O=[N+]([O-])c1ccc(C2Nc3ccc(OC(F)(F)F)cc3C3C=CCC32)cc1` (stereo unspecified) as the molecule, how does the inhibition read?
**A.** -9.1% (inactive)

**Q.** How did the inhibition turn out when `Cc1ccc(/C=C/C(=O)Nc2nc3ccc(S(C)(=O)=O)cc3s2)cc1` was run?
**A.** -6.1% (inactive)

**Q.** `CCCOc1ccc(N2C(=O)CC(NCCc3ccc(Cl)cc3)C2=O)cc1` (stereo unspecified) was tested. Which inhibition did it give?
**A.** -18.1% (inactive)

**Q.** For `COC(=O)c1c(-c2ccc(Br)cc2)csc1NC(=O)CCCC(=O)O`, which inhibition is on record?
**A.** 8.8% (inactive)

**Q.** For `CCOc1cccc(-c2cc(C(=O)N3CCCCCC3)c3ccccc3n2)c1`, which inhibition is on record?
**A.** -11.5% (inactive)

**Q.** How did the inhibition turn out when `O=C(O)C(Sc1nc2ccccc2s1)c1ccccc1` (stereo unspecified) was run?
**A.** -17.3% (inactive)

**Q.** Which inhibition does the source give for `CSc1ccc(-c2c(C#N)c(N)nc3c2c(C)nn3-c2ccccc2)cc1` here?
**A.** 2.8% (inactive)

**Q.** How did the inhibition turn out when `Cc1cc(NCCN2CCCCCC2)n2c(nc3ccccc32)c1C#N` was run?
**A.** -9.3% (inactive)

**Q.** With `Cc1[nH]n(-c2ccccc2)c(=O)c1C(=O)C(F)(F)F` as the molecule, how does the inhibition read?
**A.** 3.1% (inactive)

**Q.** How did the inhibition turn out when `Cc1c(Br)c(=O)[nH]c(=O)n1Cc1ccccc1` was run?
**A.** 0.2% (inactive)

**Q.** Which inhibition does the source give for `O=C1NC(=O)N(c2cccc(Br)c2)C(=O)/C1=C/c1cccc([N+](=O)[O-])c1` here?
**A.** 9.5% (inactive)

**Q.** How did the inhibition turn out when `COc1ccc(CCNC(=O)COc2ccc(Br)cc2)cc1OC` was run?
**A.** -20% (inactive)

**Q.** How did the inhibition turn out when `COc1ccc(/C=N/n2cnc3sc4c(c3c2=O)CCCC4)cc1OC` was run?
**A.** 1.7% (inactive)

**Q.** Which inhibition does the source give for `CSc1nc(N)c(C#N)c(-c2ccccc2Cl)c1C#N` here?
**A.** -5.7% (inactive)

**Q.** `Nc1nonc1C(=O)N=Nc1c(O)[nH]c2ccccc12` was tested. Which inhibition did it give?
**A.** -0.8% (inactive)

**Q.** Which inhibition does the source give for `COc1cccc(C(=O)N2N=C(c3ccc(F)cc3)CC2(O)C(F)(F)F)c1` (stereo unspecified) here?
**A.** 4.2% (inactive)

**Q.** Which inhibition does the source give for `Cc1ccc(C(=O)N/C(=C\c2sccc2C)C(=O)NCC(C)C)cc1` here?
**A.** 8.2% (inactive)

**Q.** For `COc1ccc(C(=O)Nc2nc(C34CC5CC(CC(C5)C3)C4)c(C)s2)cc1`, which inhibition is on record?
**A.** -13.5% (inactive)

**Q.** Which inhibition does the source give for `COc1ccc(NC(=O)c2cccc(N3C(=O)c4ccc(C(=O)Nc5ccc(OC)cc5)cc4C3=O)c2)cc1` here?
**A.** -8.7% (inactive)
